The values below come from PubChem BioAssay (NCI).

Test in all cases: NCI-60 one-dose screen, 48 h (100 = growth as untreated, 0 = no growth, -100 = all killed)
Assay [1] relates to NCI-H23 lung. The settings on record: 10 µM unless noted.
Assay [2] concerns NCI-H226 lung. Conditions: 10 µM unless noted.
Assay [3] concerns NCI-H322M lung. Conditions: 10 µM unless noted.
Assay [4] deals with HOP-62 NSCLC. Conditions: 10 µM unless noted.
The test system of assay [5] is NCI-H460 lung. Conditions: 10 µM unless noted.
The test system of assay [6] is HOP-92 NSCLC. The settings on record: 10 µM unless noted.
In assay [7] the test system is NCI-H522 lung. Conditions: 10 µM unless noted.
The subject of assay [8] is 786-0 renal. The settings on record: 10 µM unless noted.
Assay [9] deals with COLO 205 colon. The settings on record: 10 µM unless noted.
The test system of assay [10] is DU-145 prostate. Conditions: 10 µM unless noted.
The test system of assay [11] is K-562 leukemia. The settings on record: 10 µM unless noted.
Assay [12] concerns MALME-3M melanoma. The settings on record: 10 µM unless noted.
The subject of assay [13] is MDA-MB-231 breast. The settings on record: 10 µM unless noted.
For assay [14], the system named is RXF 393 renal. Conditions: 10 µM unless noted.
The test system of assay [15] is SF-268 CNS. The settings on record: 10 µM unless noted.
For assay [16], the system named is SF-295 CNS. The settings on record: 10 µM unless noted.
Assay [17] concerns SF-539 CNS. Conditions: 10 µM unless noted.
In assay [18] the test system is UACC-257 melanoma. Conditions: 10 µM.
Assay [19] concerns M14 melanoma. Conditions: 10 µM unless noted.

The structures appear in SMILES notation. About 83,000 compounds went through this panel and 20% of them were active in at least one assay; those are over-represented in the sample as a whole.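 In brief: 96-well plates, 48 h treatment, single concentration, percent growth endpoint.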 Values without a mark were called inactive. Activity calls are given as the source filed them. Rule for the calls: active = growth percent below 10; inactive = the rest.

Regarding `Oc1ccc(CSc2nnc(-c3ccc(Cl)cc3)o2)c2cccnc12`, the growth in assay [1] was 27.6%; in [2] it was 60.2%; in assay [3] it was 26.1%; in assay [4] it was 21.5%; in assay [5], 5.72% (active); in assay [6] it was 21.8%. Besides, the growth in assay [7] is 32%; in assay [8], 27.9%; in assay [9] it was 97.4%; in assay [10] it was 31.8%; in assay [11], 16.2%; in [12] it was 36.8%. The growth is 52.1% in assay [13]; 52.2% in assay [14]; 24.2% in assay [15]; 5.94% (active) in assay [16]; 17% in assay [17]; 18.8% in assay [18]. In assay [19], the growth is 9.55% (active).
Regarding `C=C1C(=O)O[C@@H]2C[C@@H](C)/C=C\C(=O)[C@](C)(OC(C)=O)C[C@H](OC(=O)/C(C)=C\C)[C@@H]12`, the growth in assay [1] was -13.9% (active); in [2], -43.4% (active); in [3], 88%; in assay [4], 74.6%; in [5], 20%; in [6] it was -35.6% (active). For the same compound, the growth in assay [7] is -82.4% (active); in assay [8], -62.8% (active); in [9], -78.3% (active); in [10] it was 3.77% (active); in assay [12], -36.4% (active); in [13], -71.8% (active). The growth in assay [14] is -88.1% (active); in [15], -1.46% (active); in assay [16], 70.6%; in assay [17], -57.5% (active); in [18] it was -76.1% (active); in assay [19] it was -37.1% (active).
For the compound `CCOC(=O)C1=C(C)N=C2Sc3ccccc3N2C1c1ccccc1` (stereo unspecified), the growth in [1] is 85.2%; in assay [2] it was 89.2%; in assay [3], 86.8%; in assay [4], 101%; in assay [5], 91.2%; in assay [6] it was 75.4%. Besides, the growth in assay [7] is 73.9%; in assay [8] it was 87.7%; in assay [9], 96%; in [10], 98.2%; in assay [11] it was 72.8%; in assay [12], 102%. Moreover, the growth was 83.2% in [13]; 109% in [14]; 101% in assay [15]; 98.3% in assay [16]; 90.3% in assay [17]; 92.6% in assay [18]. For the same compound, the growth in assay [19] was 89.5%.
`O=C1Nc2ccc(Cl)cc2/C1=C/c1ccc(OCc2ccc(F)cc2)cc1`: the growth in assay [1] is 92.5%; in assay [2] it was 96.4%; in [3] it was 95.7%; in assay [4], 107%; in [5], 97.7%; in [6], 85.6%. Further, the growth was 90.4% in assay [7]; 98.4% in assay [8]; 99.4% in [9]; 95.9% in assay [10]; 78.4% in assay [11]; 102% in assay [12]. In addition, the growth in assay [13] was 95.2%; in assay [14] it was 95.5%; in assay [15], 92.7%; in [16] it was 99%; in assay [17], 96%; in assay [18], 96.6%. In assay [19], the growth is 98.1%.
Consider `Oc1ccc(CSc2nnc(-c3ccc(Br)cc3)n2-c2ccccc2)c2cccnc12`, for which the growth was 38.2% in assay [1]; 44.7% in [2]; 52.4% in [3]; 16.1% in assay [4]; 7.57% (active) in assay [5]; 31.9% in assay [6]. Also, the growth was 28.5% in assay [7]; 43.2% in assay [8]; 39.2% in assay [10]; 15.8% in [11]; 52% in assay [12]; 59.2% in [13]. Besides, the growth in assay [14] was 71.5%; in assay [15] it was 32.7%; in [16], 6.74% (active); in [17], 16.8%; in assay [18] it was 25.2%; in assay [19], 30.1%.
As to `N#Cc1c(-c2ccccc2)cc(-c2c[nH]c3ccccc23)nc1-c1c[nH]c2ccccc12`, the growth was 95.6% in assay [1]; 89.9% in [2]; 105% in assay [3]; 92.7% in [4]; 106% in assay [5]; 92.1% in assay [6]. For the same compound, the growth was 97.1% in [7]; 102% in [8]; 108% in [9]; 108% in assay [10]; 101% in assay [11]; 99.8% in assay [12]. Besides, the growth in assay [13] was 92.6%; in assay [14], 95%; in [15], 96.1%; in assay [16] it was 96.4%; in assay [17], 98.6%; in assay [18], 107%. For the same compound, in assay [19], the growth is 101%.
Regarding `CCNC(=NCCCN(C)C)N/C(N)=N/c1nc2ccccc2s1`, the growth is 98.7% in assay [1]; 92.7% in assay [2]; 91.5% in assay [3]; 82.4% in assay [4]; 104% in [5]; 58.1% in assay [6]. Moreover, the growth in assay [7] was 99.2%; in [8], 84.6%; in assay [9], 78.7%; in assay [10], 99.5%; in assay [11] it was 65.9%; in [12], 97%. Moreover, the growth in assay [13] was 73.6%; in assay [14], 65.4%; in assay [15], 94.8%; in assay [16], 92.4%; in assay [17], 82.9%; in [18], 104%. Besides, the growth in assay [19] is 97%.
